# PubChem BioAssay (Tox21)
# “And” between values parts separate entries of the source, which are not always exact repeats. Identical values can stand only once. Records with an inconclusive call do not appear. Some compounds were tested as several samples or in several runs, with calls that do not always agree. The source made the active and inactive calls. Calls come from the whole dose curve; as a rule, active = well fitted curve in the direction sought with a large enough effect in the repeat runs; inconclusive = weak or mixed curves; inactive = no such curve, though single readings can be large; an effect the other way counts as inactive or inconclusive.
# Assay: qHTS assay to identify small molecule antagonists of the androgen receptor (AR) signaling pathway using the MDA cell line in the presence of 0.5 nM R1881 - cell viability counter screen (AID 1259242)
# Conditions: MDA-kb2 viability, CellTiter-Fluor protease fluorescence, 16 h; series mostly up to 92.4 µM; viability change, negative = cytotoxic: at the top concentration
# Method in brief: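 Concentration-response screen of compounds for toxicity in MDA-kb2 reporter cells: 16 hr at 37C with 0.5 nM R1881, endpoint live-cell protease fluorescence measured in the reporter wells.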
# % is set by controls: 0 for no effect and ±100 for the full control effect; potency is the fitted concentration of half-maximal effect.
# Note: nearly all actives have a fitted effect of over 45% in size.
SMILES,"viability change, negative = cytotoxic",Potency
C#CCO,1.76% (inactive),–
CC(=O)[O-].CC(=O)[O-].O.O.[Zn+2],4.72% (inactive),–
COC(=O)c1ccccc1S(=O)(=O)NC(=O)Nc1nc(C)nc(OC)n1,-0.321% (inactive),–
CCOC(=O)CCN(SN(C)C(=O)Oc1cccc2c1OC(C)(C)C2)C(C)C,0.673% (inactive),–
[Cl-].[Cl-].[Sn+2],0.95% (inactive),–
CCn1cc[n+](C)c1 (tested in a mixture with another compound),-1.16% (inactive),–
CCCCn1cc[n+](C)c1 (tested in a mixture with another compound),-2.29% (inactive),–
C#CCC1=C(C)C(OC(=O)C2C(C=C(C)C)C2(C)C)CC1=O (stereo not drawn),4.24% (inactive),–
CO/N=C(/C1=NOCCO1)c1ccccc1Oc1ncnc(Oc2ccccc2Cl)c1F,–,17.2 µM (active)
CC(C)C(Nc1ccc(C(F)(F)F)cc1Cl)C(=O)OC(C#N)c1cccc(Oc2ccccc2)c1 (stereo not drawn),-1.86% (inactive),–
CC1(C)C(C=C(Cl)Cl)C1C(=O)OC(C#N)c1ccc(F)c(Oc2ccccc2)c1 (stereo not drawn),8.81% (inactive),–
CCOP(=O)(OCC)Oc1cc(C)nc(C(C)C)n1,0.134% (inactive),–
Clc1ccc(C(Cl)(Cl)Cl)cc1Cl,-12.9% (inactive),–
Cc1c([N+](=O)[O-])cc2c(c1[N+](=O)[O-])C(C)(C)CC2(C)C,-2.59% (inactive),–
CCC1COC(Cn2cncn2)(c2ccc(Cl)cc2Cl)O1 (stereo not drawn),2.62% (inactive),–
CCCN,0.901% (inactive),–
CSSC,-10.8% (inactive),–
C#CC1(O)CCCCC1,2.66% (inactive),–
CN=C=O,7.24% (inactive),–
CNC(=O)CSP(=O)(OC)OC,0.487% (inactive),–

SMILES,"viability change, negative = cytotoxic",Potency
CN,0.458% (inactive),–
CCCCON=O,7.67% (inactive),–
CCCCC(CC)COC(=O)OOC(C)(C)C (stereo not drawn),2.36% (inactive),–
Nc1cc(Cl)ccc1Cl,2.88% (inactive),–
CSC1=N[C@@](C)(c2ccccc2)C(=O)N1Nc1ccccc1,–,27.3 µM (active)
CCCC[N+]1(C)CCCC1 (tested in a mixture with another compound),0% (inactive),–
CCC(C)Nc1c([N+](=O)[O-])cc(C(C)(C)C)cc1[N+](=O)[O-] (stereo not drawn),-0.848% (inactive),–
C=CCOC(=O)c1ccccc1N,1.22% (inactive),–
CCOP(=S)(OCC)SC(CCl)N1C(=O)c2ccccc2C1=O (stereo not drawn),-2.64% (inactive),–
C[C@]12Cc3cn[nH]c3C[C@@H]1CC[C@@H]1[C@@H]2CC[C@@]2(C)[C@H]1CC[C@]2(C)O,-1.24% [at 42.5 µM] (inactive),–
CC(=O)[O-].CC(=O)[O-].O.O.O.[Pb+2],-0.838% (inactive),–
CCCCCCCCCCCCCCn1cc[n+](C)c1,–,30.7 µM (active) and 34 µM (active) and inactive
COc1nc(C)nc(NC(=O)NS(=O)(=O)c2ccccc2Cl)n1,0.794% (inactive),–
CC(=O)[O][Sn]([c]1ccccc1)([c]1ccccc1)[c]1ccccc1,–,0.306 µM (active)
O=C(Nc1ccc(F)cc1F)c1cccnc1Oc1cccc(C(F)(F)F)c1,2.47% (inactive),–
CNN,0.0077% (inactive),–
Clc1cc(Cl)c(-c2cc(Cl)c(Cl)cc2Cl)cc1Cl,0.842% [at 42.5 µM] (inactive),–
C=CC(=C)C,3.43% (inactive),–
Clc1ccc(C(c2ccc(Cl)cc2)C(Cl)Cl)cc1,–,inactive

# Assay: qHTS assay to identify small molecule HDAC inhibitors (AID 1259364);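 note: wild-type HCT-116 cells with endogenous class I/II HDAC activity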; for activity change, negative = inhibition: top concentration of the series differs between compounds
# Conditions: HCT-116 HDAC-Glo I/II luminescence, 2 h; series mostly up to 92.4 µM; activity change, negative = inhibition: at the top concentration
# Method in brief: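 Screening used wild-type human colon HCT-116 cells incubated overnight, dosed with compounds for 2 hours, and assayed with a homogeneous luminogenic HDAC I/II reagent for 30 minutes at room temperature.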
SMILES,"activity change, negative = inhibition",Potency
C#CCO,10.2% (inactive),–
CC(=O)[O-].CC(=O)[O-].O.O.[Zn+2],0.984% (inactive),–
COC(=O)c1ccccc1S(=O)(=O)NC(=O)Nc1nc(C)nc(OC)n1,0.007% (inactive),–
CCOC(=O)CCN(SN(C)C(=O)Oc1cccc2c1OC(C)(C)C2)C(C)C,-7.32% (inactive),–
[Cl-].[Cl-].[Sn+2],1.69% (inactive),–
CCn1cc[n+](C)c1 (tested in a mixture with another compound),4.92% (inactive),–
CCCCn1cc[n+](C)c1 (tested in a mixture with another compound),-3.96% (inactive),–
C#CCC1=C(C)C(OC(=O)C2C(C=C(C)C)C2(C)C)CC1=O (stereo not drawn),0.816% (inactive),–
CO/N=C(/C1=NOCCO1)c1ccccc1Oc1ncnc(Oc2ccccc2Cl)c1F,-0.942% (inactive),–
CC(C)C(Nc1ccc(C(F)(F)F)cc1Cl)C(=O)OC(C#N)c1cccc(Oc2ccccc2)c1 (stereo not drawn),-16.2% (inactive),–
CC1(C)C(C=C(Cl)Cl)C1C(=O)OC(C#N)c1ccc(F)c(Oc2ccccc2)c1 (stereo not drawn),7.13% (inactive),–
CCOP(=O)(OCC)Oc1cc(C)nc(C(C)C)n1,2.73% (inactive),–
Clc1ccc(C(Cl)(Cl)Cl)cc1Cl,–,15 µM (active)
Cc1c([N+](=O)[O-])cc2c(c1[N+](=O)[O-])C(C)(C)CC2(C)C,-7.19% (inactive),–
CCC1COC(Cn2cncn2)(c2ccc(Cl)cc2Cl)O1 (stereo not drawn),-12.5% (inactive),–
CCCN,-0.71% (inactive),–
CSSC,0.455% (inactive),–
C#CC1(O)CCCCC1,-2.77% (inactive),–
CN=C=O,2.17% (inactive),–
CNC(=O)CSP(=O)(OC)OC,13.6% (inactive),–

SMILES,"activity change, negative = inhibition",Potency
CN,-2.21% (inactive),–
CCCCON=O,-1.14% (inactive),–
CCCCC(CC)COC(=O)OOC(C)(C)C (stereo not drawn),-23% (inactive),–
Nc1cc(Cl)ccc1Cl,0.343% (inactive),–
CSC1=N[C@@](C)(c2ccccc2)C(=O)N1Nc1ccccc1,-0.107% (inactive),–
CCCC[N+]1(C)CCCC1 (tested in a mixture with another compound),-17.6% (inactive),–
CCC(C)Nc1c([N+](=O)[O-])cc(C(C)(C)C)cc1[N+](=O)[O-] (stereo not drawn),0.667% (inactive),–
C=CCOC(=O)c1ccccc1N,-8.32% (inactive),–
CCOP(=S)(OCC)SC(CCl)N1C(=O)c2ccccc2C1=O (stereo not drawn),-3.51% (inactive),–
C[C@]12Cc3cn[nH]c3C[C@@H]1CC[C@@H]1[C@@H]2CC[C@@]2(C)[C@H]1CC[C@]2(C)O,1.15% [at 42.5 µM] (inactive),–
CC(=O)[O-].CC(=O)[O-].O.O.O.[Pb+2],0.308% (inactive),–
CCCCCCCCCCCCCCn1cc[n+](C)c1,–,inactive
COc1nc(C)nc(NC(=O)NS(=O)(=O)c2ccccc2Cl)n1,-0.0597% (inactive),–
CC(=O)[O][Sn]([c]1ccccc1)([c]1ccccc1)[c]1ccccc1,-17.8% (inactive),–
O=C(Nc1ccc(F)cc1F)c1cccnc1Oc1cccc(C(F)(F)F)c1,0.919% (inactive),–
CNN,-12.8% (inactive),–
Clc1cc(Cl)c(-c2cc(Cl)c(Cl)cc2Cl)cc1Cl,2.53% [at 42.5 µM] (inactive),–
C=CC(=C)C,-16.7% (inactive),–
Clc1ccc(C(c2ccc(Cl)cc2)C(Cl)Cl)cc1,–,inactive
